The source made the active and inactive calls. Unless noted, how the calls were made is not given here.

Here are results for eight compounds from PubChem BioAssay.

Assay [1] has as its system Wnt5a (protein binding on small-molecule microarray). In words: small molecules binding Wnt5a protein – biophysical, small-molecule microarray, 635/667 nm fluorescence, primary screen (AID 1142).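 Further: fluorescence read at 667 nm with signal to noise per printed feature.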 The following applies: 635 nm fluorescence, higher = more signal.
Assay [2] can be described thus: ATP-based viability of Huh7 replicon cells – cell-based, CellTiter-Glo luminescence, basal, 48 h, cytotoxicity control for HCV replication inhibitor project, primary screen (AID 1143).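 Further: Huh7 hepatoma cells carrying a hepatitis C replication reporter with no stimulus; test concentration not given here.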 The following applies: higher = more signal, called active from +8 up or from −8 down. A general note: In antiviral work, replicon cells carry a viral genome segment that copies itself.

Assay [3] is described as follows: Pseudomonas biofilm growth suppression – PAO1 strain, BacTiter-Glo luminescence, LB-PBS, primary screen (AID 1144). Particulars: P. aeruginosa PAO1 biofilm, 12 h, higher = more signal.
A short description of assay [4]: basal CRE-LacZ reporter activity in PC12 – cell-based, unstimulated, primary screen (AID 1145). The following applies: no forskolin, luminescence, 4.5 h, higher = more signal, called active from +8 up or from −8 down.
Assay [5] in a line: forskolin-driven CRE-LacZ activity in PC12 – cell-based, CRE-LacZ reporter, forskolin-stimulated, primary screen (AID 1146).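 Further: PC12 cells with 6xCRE LacZ reporter stimulated by forskolin 10 µM; beta-galactosidase reporter signal reflecting CREB driven transcription.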 Particulars: luminescence, 4.5 h, higher = more signal, called active from +8 up or from −8 down.
Assay [6] has as its target Streptavidin (Streptomyces avidinii) (UniProt P22629). The assay is described as follows: compounds binding control protein streptavidin – biophysical, small-molecule microarray, 635/667 nm fluorescence, artefact control for SMM compound annotation, primary screen (AID 1147).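 Further: signal reflects streptavidin binding to arrayed compounds as a control protein.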 Particulars: higher = more signal.
A short description of assay [7]: probe aInhba binding on compound microarray – biochemical, small-molecule microarray, 635/667 nm fluorescence, primary screen (AID 1148).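 Further: score merges 667nm spot fluorescence with signal-to-noise for antibody binding to printed compounds.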 The following applies: higher = more signal.
Assay [8] concerns the target Torsin-1A (Homo sapiens) (UniProt O14656). In words: TOR1A wild-type binding on microarray – cell lysate, small-molecule microarray, lysate, 635/667 nm, primary screen (AID 1149). Particulars: COS7 hTOR1A-WT lysate, 635 nm fluorescence, higher = more signal.
Assay [9] shares this target. The assay is described as follows: torsin A mutant lysate binding on microarrays – cell lysate, small-molecule microarray, COS7 lysate, 635/667 nm fluorescence, primary screen (AID 1150).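 Further: score pools 667 nm emission and signal to noise measuring lysate protein binding.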 The following applies: COS7 hTOR1A mutant lysate, 635 nm fluorescence, higher = more signal.
Assay [10] has as its system Sonic hedgehog protein (Shh). In words: Sonic hedgehog microarray binding compounds – biochemical, small-molecule microarray, 635/667 nm fluorescence, primary screen (AID 1151).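 Further: Shh protein binding to compounds spotted on small-molecule microarray slides; score combines spot fluorescence intensity with signal-to-noise across triplicate slides.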 Particulars: 635 nm fluorescence, higher = more signal.
Assay [11] in a line: optical density shifts of acrAB sulA E. coli – strain DRC41, OD650, 48 h, E. coli filamentation inducer project, primary screen (AID 1152).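 Further: E. coli MC1000 strain DRC41 lacking acrAB efflux pump and sulA.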 Particulars: higher = more signal, called active from +8 up or from −8 down.
Assay [12] is described as follows: probe aLefty1 binding on compound microarray – biochemical, small-molecule microarray, 635/667 nm fluorescence, primary screen (AID 1153).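 Further: score merges spot fluorescence with signal-to-noise ratio from the scanned slide images.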 The following applies: higher = more signal.
The nature of assay [13]: plasmodial surface anion channel blockers, osmotic lysis – cell-based, P. falciparum Indochina, OD700, 1 h, primary screen (AID 1154). The following applies: P. falciparum Indochina infected RBC osmotic lysis, higher = more signal, called active from +8 up or from −8 down.
A short description of assay [14]: plasmodial surface anion channel blockers, osmotic lysis – cell-based, P. falciparum Indochina, OD700, 2 h, primary screen (AID 1155).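 Further: lysis reports solute entry through the parasite surface anion channel PSAC.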 Particulars: P. falciparum Indochina infected erythrocytes, higher = more signal, called active from +8 up or from −8 down.
The nature of assay [15]: changes in parasitized red cell lysis, either direction – P. falciparum Indochina, OD700, 3 h, PSAC antagonist project, primary screen (AID 1156). Particulars: P. falciparum-infected erythrocytes, osmotic lysis, higher = more signal, called active from +8 up or from −8 down.
A short description of assay [16]: plasmodial surface anion channel blockers, osmotic lysis – cell-based, P. falciparum Indochina, OD700, 18 h, primary screen (AID 1157). Particulars: P. falciparum Indochina infected erythrocytes, osmotic lysis OD700, 18 h; higher = more signal, called active from +8 up or from −8 down.
Assay [17] can be described thus: S6 kinase pathway phospho-S6 level changes – cell-based, A549, cytoblot, luminescence, serum-stimulated, primary screen (AID 1158).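 Further: serum-stimulated A549 lung adenocarcinoma cells; signal is phosphorylated S6 detected by cytoblot immunostaining with HRP secondary.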 Particulars: 5 h, higher = more signal.
The target of assay [18] is NADPH oxidase 2 (Homo sapiens) (UniProt P04839). The assay is described as follows: compounds shifting NOX2 Amplex Red fluorescence – cell-based, HEK293-NOX2, PMA-stimulated, NOX inhibitor project, primary screen (AID 1159). Further: test concentration not given here. Particulars: 45 min, higher = more signal, called active from +8 up or from −8 down.
The target of assay [19] is NADPH oxidase 4 (Homo sapiens) (UniProt Q9NPH5). In words: compounds shifting NOX4 Amplex Red fluorescence – cell-based, HEK293-NOX4, tetracycline-induced, NOX inhibitor project, primary screen (AID 1160). Particulars: HEK293-NOX4, Amplex Red H2O2 fluorescence, 45 min; higher = more signal, called active from +8 up or from −8 down.
Assay [20] has as its target NADPH oxidase 5 (Homo sapiens) (UniProt Q96PH1). The assay is described as follows: compounds shifting NOX5 Amplex Red fluorescence – cell-based, HEK293-NOX5, NOX inhibitor project, primary screen (AID 1161). The following applies: HEK293-NOX5, ionomycin, 45 min, higher = more signal.

Chain of NADPH oxidase 2 (Homo sapiens) (P04839 whole entry, looked up): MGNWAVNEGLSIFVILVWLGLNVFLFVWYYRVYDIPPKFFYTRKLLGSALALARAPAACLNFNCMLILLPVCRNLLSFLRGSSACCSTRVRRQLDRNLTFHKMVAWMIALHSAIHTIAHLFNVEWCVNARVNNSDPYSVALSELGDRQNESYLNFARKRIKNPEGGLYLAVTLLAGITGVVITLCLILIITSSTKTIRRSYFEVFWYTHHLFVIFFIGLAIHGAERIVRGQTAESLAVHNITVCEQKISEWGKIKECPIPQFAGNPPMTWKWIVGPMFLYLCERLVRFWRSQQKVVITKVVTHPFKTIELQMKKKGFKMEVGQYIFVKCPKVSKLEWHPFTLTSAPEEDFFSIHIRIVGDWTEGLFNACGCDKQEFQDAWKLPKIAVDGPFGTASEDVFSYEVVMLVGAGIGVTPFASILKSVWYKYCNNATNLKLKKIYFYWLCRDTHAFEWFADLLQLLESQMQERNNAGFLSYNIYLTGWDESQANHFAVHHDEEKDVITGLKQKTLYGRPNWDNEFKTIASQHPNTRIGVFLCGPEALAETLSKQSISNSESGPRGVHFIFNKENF
Chain of Torsin-1A (Homo sapiens) (O14656 whole entry, looked up): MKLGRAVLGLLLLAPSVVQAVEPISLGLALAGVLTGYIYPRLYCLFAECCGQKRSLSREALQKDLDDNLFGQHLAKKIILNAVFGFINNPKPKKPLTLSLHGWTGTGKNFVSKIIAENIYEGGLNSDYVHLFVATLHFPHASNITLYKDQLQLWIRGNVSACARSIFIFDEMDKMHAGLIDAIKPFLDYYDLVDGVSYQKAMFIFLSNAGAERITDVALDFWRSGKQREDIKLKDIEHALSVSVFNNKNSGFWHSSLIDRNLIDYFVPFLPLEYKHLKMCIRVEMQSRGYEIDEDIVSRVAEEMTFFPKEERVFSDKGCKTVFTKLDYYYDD
Chain of NADPH oxidase 4 (Homo sapiens) (Q9NPH5 whole entry, looked up): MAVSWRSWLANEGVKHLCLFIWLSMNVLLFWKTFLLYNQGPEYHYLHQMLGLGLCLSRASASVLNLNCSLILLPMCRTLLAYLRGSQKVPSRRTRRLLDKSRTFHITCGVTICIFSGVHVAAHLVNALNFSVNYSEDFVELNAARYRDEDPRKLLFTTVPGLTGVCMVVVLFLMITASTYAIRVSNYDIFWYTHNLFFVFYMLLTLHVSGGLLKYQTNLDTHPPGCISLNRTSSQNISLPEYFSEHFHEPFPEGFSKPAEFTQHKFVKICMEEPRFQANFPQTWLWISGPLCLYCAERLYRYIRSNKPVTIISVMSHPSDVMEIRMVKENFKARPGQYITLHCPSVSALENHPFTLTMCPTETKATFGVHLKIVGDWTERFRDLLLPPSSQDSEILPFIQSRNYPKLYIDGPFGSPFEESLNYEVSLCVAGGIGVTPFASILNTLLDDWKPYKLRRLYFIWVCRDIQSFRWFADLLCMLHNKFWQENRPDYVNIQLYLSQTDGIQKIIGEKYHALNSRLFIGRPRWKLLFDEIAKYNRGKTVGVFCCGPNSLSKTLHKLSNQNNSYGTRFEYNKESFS
Chain of Streptavidin (Streptomyces avidinii) (P22629 whole entry, looked up): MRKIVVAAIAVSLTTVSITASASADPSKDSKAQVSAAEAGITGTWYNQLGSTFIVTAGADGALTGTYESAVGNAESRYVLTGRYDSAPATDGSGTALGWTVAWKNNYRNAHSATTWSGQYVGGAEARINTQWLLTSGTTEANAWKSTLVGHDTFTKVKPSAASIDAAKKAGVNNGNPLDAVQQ
Chain of NADPH oxidase 5 (Homo sapiens) (Q96PH1 whole entry, looked up): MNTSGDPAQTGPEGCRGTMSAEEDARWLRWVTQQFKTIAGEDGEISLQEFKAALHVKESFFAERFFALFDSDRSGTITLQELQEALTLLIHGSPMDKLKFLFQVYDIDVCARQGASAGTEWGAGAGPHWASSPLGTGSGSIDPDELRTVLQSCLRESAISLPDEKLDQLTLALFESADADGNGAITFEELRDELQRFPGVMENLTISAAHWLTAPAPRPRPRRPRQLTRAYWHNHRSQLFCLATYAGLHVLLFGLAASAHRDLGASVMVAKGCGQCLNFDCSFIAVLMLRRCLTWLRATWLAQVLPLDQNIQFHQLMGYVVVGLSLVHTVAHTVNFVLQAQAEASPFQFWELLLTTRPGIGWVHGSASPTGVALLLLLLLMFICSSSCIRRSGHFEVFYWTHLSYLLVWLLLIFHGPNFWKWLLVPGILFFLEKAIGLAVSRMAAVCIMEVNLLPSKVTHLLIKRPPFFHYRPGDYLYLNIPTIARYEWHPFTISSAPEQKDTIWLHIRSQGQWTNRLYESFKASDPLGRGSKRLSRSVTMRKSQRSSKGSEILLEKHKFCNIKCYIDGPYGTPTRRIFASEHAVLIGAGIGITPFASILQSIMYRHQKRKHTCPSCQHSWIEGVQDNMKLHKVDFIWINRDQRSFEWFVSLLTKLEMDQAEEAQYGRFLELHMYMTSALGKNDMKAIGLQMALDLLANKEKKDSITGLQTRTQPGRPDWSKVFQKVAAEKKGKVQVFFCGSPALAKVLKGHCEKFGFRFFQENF

Take `N#Cc1ccc(NN2C(C(O)c3ccc(I)cc3)C=CC3C(=O)N(c4ccccc4)C(=O)C32)cc1` (stereo not given): the composite z-score was 0.205 in assay [1]; 0.941 in [6]; -0.0645 in assay [7]; -0.147 with Torsin-1A (Homo sapiens) [8]; 0.629 in the assay with Torsin-1A (Homo sapiens) [9]; -0.468 in assay [10]. Moreover, the composite z-score in assay [12] is 0.526. For the same compound, the z-score in assay [2] was 0.559 (inactive); in assay [3], -0.363 (inactive); in assay [4], -1.49 (inactive); in assay [5], -0.755 (inactive); in assay [11], -1.95 (inactive); in [13], 9.81 (active). In addition, the z-score was 3.64 (inactive) in assay [14]; -1.43 (inactive) in assay [15]; 2.57 (inactive) in assay [16]; -0.484 in assay [17]; -2.64 (inactive) in [18]; -4.46 (inactive) in assay [19]. The z-score in assay [20] was -2.48.
Take `Cc1cc(C)c(C(O)C2C=CC3C(=O)N(C)C(=O)C3N2N2CCCCC2)c(C)c1` (stereo not given): the composite z-score came to 0.423 in assay [1]; 1.4 in assay [6]; 0.233 in assay [7]; 0.0592 with Torsin-1A (Homo sapiens) [8]; 0.251 in the assay with Torsin-1A (Homo sapiens) [9]; 0.375 in [10]. In [12], this compound had a composite z-score of 0.554. The z-score was 1.09 (inactive) in assay [2]; -0.276 (inactive) in [3]; -0.14 (inactive) in assay [4]; 0.56 (inactive) in assay [5]; -1.06 (inactive) in assay [11]; -0.245 (inactive) in [13]. Further, the z-score in assay [14] is 0.827 (inactive); in assay [15], -0.285 (inactive); in assay [16], 1.12 (inactive); in assay [17], -1.01; in assay [18], -0.669 (inactive); in assay [19] it was 0.167 (inactive). Besides, the z-score in [20] was -1.23.
With `CCCC=C(CCC)[C@@H](NS(=O)(=O)c1ccc(-c2ccccc2)cc1)c1ccc(C(=O)OC)cc1`, the composite z-score in [1] is -0.228; in [6] it was 0.111; in assay [7] it was -0.0791; with Torsin-1A (Homo sapiens) [8] it was -0.269; with Torsin-1A (Homo sapiens) [9], -0.383; in assay [10], -0.948. In addition, the composite z-score in [12] was -0.202. Moreover, the z-score is -3.56 (inactive) in [2]; -0.308 (inactive) in assay [3]; -0.182 (inactive) in [4]; -0.289 (inactive) in [5]; -2.25 (inactive) in [11]; 0.757 (inactive) in assay [13]. Further, the z-score in assay [14] is -0.515 (inactive); in assay [15] it was 0.248 (inactive); in assay [16], -1.71 (inactive); in assay [17], 2.45; in [18], -4.5 (inactive); in assay [19], -4.82 (inactive). In addition, in [20], the z-score is -2.09.
Take `CC(C)[Si](OCC[C@H]1O[C@]2(C(=O)N(Cc3ccccc3)c3ccccc32)[C@@H](C)[C@@H]1[Si](C)(C)O)(C(C)C)C(C)C`: the composite z-score was 0.0427 in assay [1]; -0.0546 in assay [6]; -0.171 in assay [7]; 0.399 with Torsin-1A (Homo sapiens) [8]; -0.131 with Torsin-1A (Homo sapiens) [9]; 0.255 in assay [10]. For the same compound, the composite z-score in assay [12] is -0.193. For the same compound, the z-score is -0.555 (inactive) in assay [2]; 0.735 (inactive) in [3]; 0.223 (inactive) in [4]; -0.242 (inactive) in assay [5]; 0.65 (inactive) in assay [11]; 0.914 (inactive) in assay [13]. Also, the z-score is 0.799 (inactive) in assay [14]; 0.226 (inactive) in assay [15]; 0.403 (inactive) in assay [16]; 0.158 in [17]; 0.999 (inactive) in assay [18]; -0.328 (inactive) in [19]. Besides, the z-score in assay [20] is 0.523.
As for `O=C1C2C=CC(C(O)C#Cc3ccccc3)N(Nc3ccccc3)C2C(=O)N1c1ccccc1` (stereo not given), the composite z-score in [1] was 0.0509; in assay [6], 0.464; in assay [7], 0.0659; with Torsin-1A (Homo sapiens) [8], 0.795; with Torsin-1A (Homo sapiens) [9], -0.0627; in assay [10] it was -0.0028. The compound also displayed a composite z-score in [12] of -0.025. In addition, the z-score was 0.842 (inactive) in assay [2]; -0.2 (inactive) in [3]; 0.24 (inactive) in [4]; 0.0728 (inactive) in assay [5]; -0.559 (inactive) in assay [11]; 4.69 (inactive) in assay [13]. The z-score was 1.8 (inactive) in [14]; 0.537 (inactive) in assay [15]; 1.49 (inactive) in [16]; -0.964 in [17]; -0.432 (inactive) in assay [18]; -4.44 (inactive) in assay [19]. Further, in assay [20], the z-score was -1.09.
`O=C1O[C@H](c2ccccc2)[C@H](c2ccccc2)N2[C@H]1[C@@H](C(=O)NC[C@H](O)c1ccccc1)[C@]1(C(=O)Nc3ccc(C#CC4(O)CCCCCC4)cc31)[C@H]2c1ccc(OCCO)cc1`: the composite z-score was 0.288 in [1]; 0.463 in assay [6]; 0.0082 in [7]; 0.127 in the assay with Torsin-1A (Homo sapiens) [8]; 0.644 with Torsin-1A (Homo sapiens) [9]; 0.756 in assay [10]. The same compound displayed a composite z-score in [12] of 0.0811. The z-score in assay [2] was -5.26 (inactive); in assay [3] it was -0.37 (inactive); in assay [4] it was -0.231 (inactive); in [5], -0.581 (inactive); in assay [11], 3.02 (inactive); in assay [13] it was 3.64 (inactive). For the same compound, the z-score in assay [14] is -0.0068 (inactive); in assay [15] it was 0.226 (inactive); in assay [16] it was -1.03 (inactive); in [17] it was 2.78; in [18], 2.48 (inactive); in assay [19] it was 0.0727 (inactive). Moreover, the z-score in [20] amounted to 0.139.
Take `NC(=O)[C@H]1[C@@H]2C(=O)O[C@@H](c3ccccc3)[C@@H](c3ccccc3)N2[C@@H](c2ccc(O)cc2)[C@]12C(=O)Nc1ccc(C#CCCO)cc12`: the composite z-score is -0.183 in assay [1]; -1.57 in assay [6]; -0.0044 in [7]; -1.39 in the assay with Torsin-1A (Homo sapiens) [8]; 0.806 with Torsin-1A (Homo sapiens) [9]; 0.35 in assay [10]. Further, the composite z-score in assay [12] is -0.0559. In addition, the z-score is 0.134 (inactive) in [2]; -0.453 (inactive) in [3]; -0.258 (inactive) in assay [4]; 0.278 (inactive) in assay [5]; -0.331 (inactive) in assay [11]; 5.17 (inactive) in [13]. Moreover, the z-score was 0.92 (inactive) in [14]; 0.696 (inactive) in assay [15]; 0.442 (inactive) in assay [16]; -0.289 in [17]; 0.482 (inactive) in assay [18]; -0.661 (inactive) in [19]. For the same compound, the z-score in assay [20] amounted to 0.563.
Turning to `COCCOC(=O)N1C(=O)[C@@]2(c3cc(C#CCC(C(=O)OC)C(=O)OC)ccc31)[C@H](c1ccccc1OCCO)N1[C@H](c3ccccc3)[C@H](c3ccccc3)OC(=O)[C@H]1[C@@H]2C(=O)N1CCCCCCC1`, the composite z-score in [1] stood at 1.16; in assay [6], 2.45; in assay [7], 0.628; with Torsin-1A (Homo sapiens) [8], 1.29; with Torsin-1A (Homo sapiens) [9], 0.96; in assay [10], 1.66. The compound also came in with a composite z-score in [12] of 2.43. Further, the z-score in assay [2] is -1.66 (inactive); in assay [3] it was -0.129 (inactive); in [4] it was -0.329 (inactive); in assay [5], 0.0965 (inactive); in [11] it was 0.0371 (inactive); in assay [13], 0.998 (inactive). Moreover, the z-score in [14] was 1.01 (inactive); in [15], 0.259 (inactive); in assay [16] it was 0.508 (inactive); in assay [17], 0.0992; in assay [18], 0.0483 (inactive); in assay [19] it was 0.309 (inactive). In assay [20], the z-score turned out to be 1.52.
